# Results reported in the supplement of paper PMC6555819.
# Assays:
# Assay in all cases: PBM binding z-score (relative to random genomic background probes); higher = stronger binding; sequences stand for … in GC…GCGATTGACAGCGTAGAATGAAGG
# [1] = tested on: RARb homodimer (NR concentration 270 nM)
# Outline: (§1)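 Binding z-scores were set against random background probes. The data came from custom Agilent 4×180K protein-binding microarrays carrying double-stranded probes with 34-nt variable regions, incubated 1 h with ligand-free nuclear receptor dimers. Partner-specific antibodies detected binding, and scanned fluorescence was regression-normalized.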
# [2] = tested on: RARg:RXRa (NR concentration 270 nM, RXRa partner concentration 90 nM)
# Outline: as §1
# [3] = tested on: RARg homodimer (NR concentration 270 nM)
# Outline: as §1
# [4] = tested on: RXRa DBDmut IVT, anti-RXR (DBD mutation: RXRa K156A/R161A, NR concentration 90 nM)
# Outline: as §1
# [5] = tested on: RXRa homodimer (NR concentration 180 nM)
# Outline: as §1
# [6] = tested on: THRa:RXRa (NR concentration 90 nM, RXRa partner concentration 90 nM)
# Outline: as §1
# [7] = tested on: THRa homodimer (NR concentration 90 nM)
# Outline: as §1
# [8] = tested on: VDR homodimer (NR concentration 270 nM)
# Outline: as §1
Sequence,PBM binding z-score [1],PBM binding z-score [2],PBM binding z-score [3],PBM binding z-score [4],PBM binding z-score [5],PBM binding z-score [6],PBM binding z-score [7],PBM binding z-score [8]
TAGCCTAGGTCATTCGGGCCAGTATAGTGTCGGC,3.25,3.72,4.17,1.79,3.07,3.16,1.11,1.49
TCGAGTAGGTTAGTCGGGGCATTCTGCCAACATA,0.157,-0.242,-0.393,0.374,-0.128,0.983,-0.375,0.287
CCGACTTGGGCAAGGTTACCATAACGCACAGCCA,0.919,0.796,0.586,0.164,1.05,1.17,0.449,0.117
TTATATAGGTAAATGCTAGGTGAAAGTCCGATCT,0.66,0.442,0.423,0.585,0.781,1.62,0.619,0.705
TCTCGGAGGACACGAAGGTCAGAGCGTTCCAGAG,3.79,3.32,3.84,0.548,1.94,2.99,0.835,1.2
CGAACTAGGTCATTGACAGGGCAGTGAATAGTAA,2.93,5.12,4.41,2.54,2.89,2.64,0.623,1.08
GCTGCTAGGTCAGGTTGGCCAGCTAACGGGTACG,2.23,2.48,3.46,-0.0229,0.917,1.46,0.0199,0.0457
CCTAGTTTGTCAGGAGGTCACACACCGGATATGA,4.01,4.61,3.87,1.93,4.52,3.62,2.87,3.26
CGTCAAAGTTCAACTACGGTAACGTAAAGCACGC,4.21,5.89,6.48,4.64,5.18,4.23,-0.22,3.69
TCAGACAGGTGAAGGGAACTCAGGTACGCAGTCG,0.93,0.546,0.498,1.36,0.877,0.891,0.717,0.463
ATCGAAAGGTCGTGAGGTGAGTATTCAGAAAGGC,3.27,4.51,4.1,1.91,5.4,3.48,1.52,0.921
ATATCTAGGTAAAGATAGTTCAGTGAATGCAAAT,0.985,0.606,0.877,0.0845,0.518,0.642,-0.33,0.327
GCGACTGGGGCATAAGCAGGTTACCATAACTTAA,0.55,0.617,0.393,0.0117,0.39,0.914,-0.368,-0.246
TCTTGTAGATCAACAGTAGGTTAAGAAAGATCGA,-0.123,0.314,0.0764,0.88,0.463,0.12,-0.482,-0.281
CGTCCAAGGTAAAGGTCAGTGAAAGAGACTCGAA,4.43,4.58,5.49,0.687,4.48,3.2,0.7,0.765
AGTCAAAGTTCACTGGGTAACGTAAGATTCAGCT,3.82,5.43,5.94,4.4,4.47,1.92,-0.189,4.09
ATCGACAGGTCGTGAGGTGAGTATACAGAAAGGC,1.39,2.07,1.67,0.0757,2.17,2.38,1.28,0.435
ATCTCTAGGTAAAGTTGAGTGAAAGATCGATAGA,-0.112,0.406,0.593,-0.00419,0.495,0.689,-0.246,0.103
ACTTACGGGTCAATGAGGTTATAGCACGCGTATA,3.59,5.05,4.75,2.58,6.03,4.16,1.57,3.35

Sequence,PBM binding z-score [1],PBM binding z-score [2],PBM binding z-score [3],PBM binding z-score [4],PBM binding z-score [5],PBM binding z-score [6],PBM binding z-score [7],PBM binding z-score [8]
CCGCCTGGGGCAAAGGTTACCATACTCAGTACGA,2.28,3.48,1.78,-0.0654,3.55,2.05,0.443,0.257
TCGAGCAGGTTAGGGGCATTCAGAATGGCGTCGA,0.54,0.286,0.148,-0.111,0.719,0.723,-0.36,0.474
CCTACTCGGCCAAAGGTCATTGATTCCAATGCTC,4.75,6.07,5.2,1.7,6.26,3.41,1.46,2.63
GCTAGCAGGCCATTTGGGTCACTTAATGACGGGC,1.82,0.913,1.22,-0.0616,0.684,1.79,0.181,0.405
AATACAGGGTCATCGTAAGCCAGAGTACGCACAG,3.27,5.55,4.8,3.07,6.56,3.68,1.39,3.12
TCGAGTAGGTTAGTCGGGGCATCCAGCCAACATA,0.213,0.0156,-0.131,-0.109,0.28,1.05,-0.433,-0.177
CCAGACAGGTGAAACGTAACTCAGTCTGGTACGC,0.0638,0.203,0.432,0.0553,0.53,-0.118,-0.567,-0.448
GCATATAGGTAATACAAGGTGAAACTCCGATTGT,0.806,0.886,0.775,0.602,1.06,4.51,1.21,0.121
CCTTACGGGTCACACCAGGTTATAGCATCGGAGT,3.26,4.99,4.64,1.32,5.18,5.22,0.963,1.61
ACTTACGGGTCAACGTGGTTATAGCACGCGTATA,3.03,5.25,5.16,2.08,6.28,2.64,0.124,1.18
CCTACCGGGCCATTCAGAGGTCATTGATCATATG,4.14,4.98,3.36,0.918,3.86,3.65,1.73,4.05
CCTACTGGGCCAAAAAGGTCATTAATGCCGATAA,4.32,4.16,3.68,0.627,4.26,2.91,0.449,2.2
TCATATATGTAAAGGTGAAAGTCGAACGATATGA,1.45,1.45,1.16,0.622,2.19,1.19,-0.594,0.112
CCTTACGCGTCAAGGTTATAGCACGGGTGGTACG,0.818,0.576,0.348,0.122,1.06,1.5,0.517,0.299
CCGACTGGGGCAAGGCTACCATAACGCACAGCCA,0.53,0.348,0.614,-0.842,0.0101,-0.203,-0.4,-0.136
GATACAGGGTCAGCTATAGGCCAGAGTATGGAAA,2.93,5.42,4.73,1.34,4.02,2.6,0.272,0.536
ATATGTATGTTACATCCGGGTCATTCAGGCTATG,2.37,1.63,1.26,0.811,2.21,3.04,2.62,1.99
CGTCCAAGGTCATAGGAGGTCAGGGAAGACAGAT,5.2,6.79,7.15,3.89,6.99,5.41,3.54,4.28
CCTAGTTGGTCAGGAGGTCACACACCGGATATGA,4.56,5.11,4.78,0.706,4.83,3.61,2.6,2.82

Sequence,PBM binding z-score [1],PBM binding z-score [2],PBM binding z-score [3],PBM binding z-score [4],PBM binding z-score [5],PBM binding z-score [6],PBM binding z-score [7],PBM binding z-score [8]
TCTATTAGGTGATTAGGGCAACCGAAACAGCGGA,1.1,1.09,1.02,0.665,0.927,1.24,0.68,0.277
GTACCAAGGTAAATAGGTCGTTGATGAGTAGGCG,0.723,0.808,0.391,-0.235,0.953,0.973,-0.00878,0.628
CGATCTAGGTCATTGACAGGACAGTGAATAGTAA,2.8,4.48,4.41,2.67,2.41,3.11,1.21,1.49
TCATATAGGTAAAGGTGCAAGTCGAACGATATGA,0.0991,0.803,0.522,0.75,1.18,0.151,-0.746,0.385
CCTGCTAGGACATGGTCAGCTAATCTACAGTATG,-0.2,-0.204,0.478,0.385,-0.656,0.568,-0.28,-0.547
AGAATGAGGTTATACATAGATCAGGGAAGAAAGT,0.905,2.03,1.38,1.27,2.42,2.19,0.855,1.24
CGTCCCAGGTCAGCAGGTCAGTGAAAGCGACGTG,3.99,4.83,4.51,0.368,3.25,3.56,2.19,0.573
CAAACTGGGTCAAAGGTCAAAGTCGAGCCAACCA,5.2,8.56,7.31,2.55,10.1,4.51,1.31,3.12
GCTCGGAGGACTAGGTCAGAGCTTTGTCCGTAGA,1.4,0.32,0.804,-0.871,-0.228,0.731,-0.465,-0.906
CACACTAGGTCACCGGAAGGTCAAAGTCCGCATG,5.83,8.21,7.39,2.24,6.53,4.79,3.54,3.61
CGTCCAAGGTCAAGGTCTGTGAAAGAGACTCGAA,3.88,6.09,6.55,3.21,5.2,3.83,2.46,1.78
GCTGCTAGGTCAACTAATGGTCAGCTAAAGCTCG,3.51,5.28,5.52,1.38,2.65,2.74,0.777,-0.0577
AGTCAAAGTTCAGGACTAGGTAACGTAAAGCACG,2.93,4.32,4.99,2.87,2.92,2.51,0.371,1.94
ACAGACAGGTGATGAAGGTTACTCAGGCTATCAT,1.16,0.777,0.687,0.104,0.748,0.904,0.139,0.291
ACTAGTTGGTCAGCTGAGGTCACTCACAATTCGG,4.24,3.48,3.38,1.11,3.13,4.98,4.9,2.68
ACAGACAGGTGAGTGAGGGTAACTCAGCTGGACG,0.68,0.525,0.533,-0.362,0.572,1.63,0.184,0.0737
GCTCGGAGAACAAGGTCAGAGCTTTGTCCGTAGA,2.36,2.39,2.24,0.418,2.16,2.58,0.95,0.151
TTGAGTAGGTTACCAATGGGGCATTCAGCTTTCT,1.02,1.46,0.739,0.192,0.569,0.168,-0.426,0.0569
GCAGACAGGTGAACCGCAGGTAACTCAGGGTGGC,0.366,1.37,0.342,-0.635,1.54,1.76,-0.376,-0.237
